# Numbering of substitutions follows the chain as printed.
# Tests used:
# Test in all cases: PBM; 200 nM protein, PBS
# Settings in all cases: dsDNA, one strand shown
# ALX3 [1] = target: ALX3 (Homo sapiens, UniProt O95076 139-225, N203Q)
# ALX3 [2] = target: ALX3 (Homo sapiens, UniProt O95076 139-225)
# ALX3 [3] = target: ALX3 (Homo sapiens, UniProt O95076 139-225, L168Q)
# ALX3 [4] = target: ALX3 (Homo sapiens, UniProt O95076 139-225, L168V)
# ALX3 [5] = target: ALX3 (Homo sapiens, UniProt O95076 139-225, N203S)
# Sequence of ALX3 (Homo sapiens, UniProt O95076 139-225, N203S) (O95076 139-225 N203S): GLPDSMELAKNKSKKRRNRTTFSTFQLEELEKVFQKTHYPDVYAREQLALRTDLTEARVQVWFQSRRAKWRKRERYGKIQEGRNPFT
# PAX4 [6] = target: T1, PAX4 (Homo sapiens, UniProt O43316 9-242, F177V)
# T1 sequence: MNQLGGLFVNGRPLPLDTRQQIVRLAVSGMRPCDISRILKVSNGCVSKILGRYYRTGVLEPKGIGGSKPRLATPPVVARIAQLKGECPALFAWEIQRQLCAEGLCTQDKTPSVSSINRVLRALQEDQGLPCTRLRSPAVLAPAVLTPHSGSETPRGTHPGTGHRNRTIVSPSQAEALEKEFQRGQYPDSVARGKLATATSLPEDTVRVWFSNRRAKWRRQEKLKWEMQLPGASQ
# PAX4 [7] = target: T2, PAX4 (Homo sapiens, UniProt O43316 9-242, R227W)
# T2 sequence: T1 sequence with V169F, R219W
# HOXD13 [8] = target: HOXD13 (Homo sapiens, UniProt P35453 263-343, T313R)
# Sequence of HOXD13 (Homo sapiens, UniProt P35453 263-343, T313R) (P35453 263-343 T313R): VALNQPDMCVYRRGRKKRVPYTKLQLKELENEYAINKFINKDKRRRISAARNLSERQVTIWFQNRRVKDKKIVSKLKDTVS
# HOXD13 [9] = target: HOXD13 (Homo sapiens, UniProt P35453 263-343)
# Sequence of HOXD13 (Homo sapiens, UniProt P35453 263-343) (P35453 263-343): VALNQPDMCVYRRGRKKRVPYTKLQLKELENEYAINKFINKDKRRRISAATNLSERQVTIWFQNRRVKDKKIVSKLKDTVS
# HOXD13 [10] = target: HOXD13 (Homo sapiens, UniProt P35453 263-343, T313A)
# Sequence of HOXD13 (Homo sapiens, UniProt P35453 263-343, T313A) (P35453 263-343 T313A): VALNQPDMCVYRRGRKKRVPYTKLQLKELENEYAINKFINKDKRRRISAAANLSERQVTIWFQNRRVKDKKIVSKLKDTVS
# PROP1 [11] = target: PROP1 (Homo sapiens, UniProt O75360 56-141)
# Sequence of PROP1 (Homo sapiens, UniProt O75360 56-141) (O75360 56-141): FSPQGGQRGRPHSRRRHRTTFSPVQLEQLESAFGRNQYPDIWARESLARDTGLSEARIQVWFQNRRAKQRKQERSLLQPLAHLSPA
# PROP1 [12] = target: PROP1 (Homo sapiens, UniProt O75360 56-141, R99H)
# Sequence of PROP1 (Homo sapiens, UniProt O75360 56-141, R99H) (O75360 56-141 R99H): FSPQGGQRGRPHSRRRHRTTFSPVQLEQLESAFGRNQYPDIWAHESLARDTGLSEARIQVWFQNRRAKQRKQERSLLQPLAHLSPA
# PROP1 [13] = target: PROP1 (Homo sapiens, UniProt O75360 56-141, F88S)
# Sequence of PROP1 (Homo sapiens, UniProt O75360 56-141, F88S) (O75360 56-141 F88S): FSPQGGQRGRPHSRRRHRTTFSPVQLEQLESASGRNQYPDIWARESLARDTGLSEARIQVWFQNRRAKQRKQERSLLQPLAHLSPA
# VAX1 [14] = target: VAX1 (Homo sapiens, UniProt Q5SQQ9 86-172)
# Sequence of VAX1 (Homo sapiens, UniProt Q5SQQ9 86-172) (Q5SQQ9 86-172): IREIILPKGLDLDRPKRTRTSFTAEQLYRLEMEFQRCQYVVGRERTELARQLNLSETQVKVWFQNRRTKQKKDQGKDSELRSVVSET
# VAX1 [15] = target: VAX1 (Homo sapiens, UniProt Q5SQQ9 86-172, T142I)
# Sequence of VAX1 (Homo sapiens, UniProt Q5SQQ9 86-172, T142I) (Q5SQQ9 86-172 T142I): as the sequence (Q5SQQ9 86-172) above, with T57I counted along it
# VAX1 [16] = target: VAX1 (Homo sapiens, UniProt Q5SQQ9 86-172, K157R)
# Sequence of VAX1 (Homo sapiens, UniProt Q5SQQ9 86-172, K157R) (Q5SQQ9 86-172 K157R): as the sequence (Q5SQQ9 86-172) above, with K72R counted along it
# NKX2-6 [17] = target: T3, NKX2-6 (Homo sapiens, UniProt A6NCS4 118-204)
# T3 sequence: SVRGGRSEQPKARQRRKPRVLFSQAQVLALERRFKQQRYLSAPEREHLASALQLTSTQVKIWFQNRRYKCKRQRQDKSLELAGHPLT
# NKX2-6 [18] = target: T4, NKX2-6 (Homo sapiens, UniProt A6NCS4 118-204, F151L)
# T4 sequence: T3 sequence with F34L
# Sequence of ALX3 (Homo sapiens, UniProt O95076 139-225) (O95076 139-225): as the sequence (O95076 139-225 N203S) above, with S65N counted along it
# Sequence of ALX3 (Homo sapiens, UniProt O95076 139-225, L168V) (O95076 139-225 L168V): as the sequence (O95076 139-225 N203S) above, with L30V, S65N counted along it
# Sequence of ALX3 (Homo sapiens, UniProt O95076 139-225, N203Q) (O95076 139-225 N203Q): as the sequence (O95076 139-225 N203S) above, with S65Q counted along it
# Sequence of ALX3 (Homo sapiens, UniProt O95076 139-225, L168Q) (O95076 139-225 L168Q): as the sequence (O95076 139-225 N203S) above, with L30Q, S65N counted along it
sequence,measurement,setting,value
AGGCACGC,binding signal,ALX3 [1],"7.63 upbm affinity estimate (log intensity, higher = more binding, comparable within an allelic series)"
same,binding signal,ALX3 [2],"7.78 upbm affinity estimate (log intensity, higher = more binding, comparable within an allelic series)"
same,binding signal,ALX3 [3],"7.71 upbm affinity estimate (log intensity, higher = more binding, comparable within an allelic series)"
same,binding signal,ALX3 [4],"7.61 upbm affinity estimate (log intensity, higher = more binding, comparable within an allelic series)"
same,binding signal,ALX3 [5],"7.64 upbm affinity estimate (log intensity, higher = more binding, comparable within an allelic series)"
ATATAATA,binding signal,ALX3 [1],"8.64 upbm affinity estimate (log intensity, higher = more binding, comparable within an allelic series)"
same,binding signal,PAX4 [6],"10.8 upbm affinity estimate (log intensity, higher = more binding, comparable within an allelic series)"
same,binding signal,PAX4 [7],"10.9 upbm affinity estimate (log intensity, higher = more binding, comparable within an allelic series)"
same,binding signal,ALX3 [5],"8.68 upbm affinity estimate (log intensity, higher = more binding, comparable within an allelic series)"
AGGGGGGC,binding signal,ALX3 [1],"7.49 upbm affinity estimate (log intensity, higher = more binding, comparable within an allelic series)"
same,binding signal,ALX3 [2],"7.66 upbm affinity estimate (log intensity, higher = more binding, comparable within an allelic series)"
same,binding signal,ALX3 [3],"7.62 upbm affinity estimate (log intensity, higher = more binding, comparable within an allelic series)"
same,binding signal,ALX3 [4],"7.47 upbm affinity estimate (log intensity, higher = more binding, comparable within an allelic series)"
same,binding signal,ALX3 [5],"7.44 upbm affinity estimate (log intensity, higher = more binding, comparable within an allelic series)"
GCTTCGAC,binding signal,ALX3 [1],"7.77 upbm affinity estimate (log intensity, higher = more binding, comparable within an allelic series)"
same,binding signal,HOXD13 [8],"9.46 upbm affinity estimate (log intensity, higher = more binding, comparable within an allelic series)"
same,binding signal,HOXD13 [9],"9.32 upbm affinity estimate (log intensity, higher = more binding, comparable within an allelic series)"
same,binding signal,ALX3 [2],"7.65 upbm affinity estimate (log intensity, higher = more binding, comparable within an allelic series)"
same,binding signal,ALX3 [3],"7.79 upbm affinity estimate (log intensity, higher = more binding, comparable within an allelic series)"
same,binding signal,HOXD13 [10],"9.54 upbm affinity estimate (log intensity, higher = more binding, comparable within an allelic series)"
same,binding signal,ALX3 [4],"7.79 upbm affinity estimate (log intensity, higher = more binding, comparable within an allelic series)"
same,binding signal,ALX3 [5],"7.83 upbm affinity estimate (log intensity, higher = more binding, comparable within an allelic series)"
ACCGCGGT,binding signal,ALX3 [1],"7.85 upbm affinity estimate (log intensity, higher = more binding, comparable within an allelic series)"
same,binding signal,ALX3 [2],"8.03 upbm affinity estimate (log intensity, higher = more binding, comparable within an allelic series)"
same,binding signal,ALX3 [3],"7.86 upbm affinity estimate (log intensity, higher = more binding, comparable within an allelic series)"
same,binding signal,ALX3 [4],"7.92 upbm affinity estimate (log intensity, higher = more binding, comparable within an allelic series)"
same,binding signal,ALX3 [5],"7.86 upbm affinity estimate (log intensity, higher = more binding, comparable within an allelic series)"
ACCCCCGC,binding signal,ALX3 [1],"7.74 upbm affinity estimate (log intensity, higher = more binding, comparable within an allelic series)"
same,binding signal,ALX3 [2],"7.66 upbm affinity estimate (log intensity, higher = more binding, comparable within an allelic series)"
same,binding signal,PROP1 [11],"6.56 upbm affinity estimate (log intensity, higher = more binding, comparable within an allelic series)"
same,binding signal,PROP1 [12],"6.52 upbm affinity estimate (log intensity, higher = more binding, comparable within an allelic series)"
same,binding signal,ALX3 [3],"7.66 upbm affinity estimate (log intensity, higher = more binding, comparable within an allelic series)"
same,binding signal,ALX3 [4],"7.68 upbm affinity estimate (log intensity, higher = more binding, comparable within an allelic series)"
same,binding signal,PROP1 [13],"6.34 upbm affinity estimate (log intensity, higher = more binding, comparable within an allelic series)"
same,binding signal,ALX3 [5],"7.73 upbm affinity estimate (log intensity, higher = more binding, comparable within an allelic series)"
CATATTAC,binding signal,ALX3 [1],"8.38 upbm affinity estimate (log intensity, higher = more binding, comparable within an allelic series)"
same,binding signal,ALX3 [2],"10.5 upbm affinity estimate (log intensity, higher = more binding, comparable within an allelic series)"
same,binding signal,VAX1 [14],"10.8 upbm affinity estimate (log intensity, higher = more binding, comparable within an allelic series)"
same,binding signal,VAX1 [15],"10.4 upbm affinity estimate (log intensity, higher = more binding, comparable within an allelic series)"
same,binding signal,VAX1 [16],"10.5 upbm affinity estimate (log intensity, higher = more binding, comparable within an allelic series)"
CGGCCCAG,binding signal,ALX3 [1],"7.75 upbm affinity estimate (log intensity, higher = more binding, comparable within an allelic series)"
same,binding signal,NKX2-6 [17],"8.83 upbm affinity estimate (log intensity, higher = more binding, comparable within an allelic series)"
same,binding signal,ALX3 [2],"7.72 upbm affinity estimate (log intensity, higher = more binding, comparable within an allelic series)"
same,binding signal,PROP1 [11],"6.51 upbm affinity estimate (log intensity, higher = more binding, comparable within an allelic series)"
same,binding signal,PROP1 [12],"6.59 upbm affinity estimate (log intensity, higher = more binding, comparable within an allelic series)"
same,binding signal,ALX3 [3],"7.67 upbm affinity estimate (log intensity, higher = more binding, comparable within an allelic series)"
same,binding signal,NKX2-6 [18],"9.1 upbm affinity estimate (log intensity, higher = more binding, comparable within an allelic series)"
same,binding signal,ALX3 [4],"7.67 upbm affinity estimate (log intensity, higher = more binding, comparable within an allelic series)"
same,binding signal,PROP1 [13],"6.34 upbm affinity estimate (log intensity, higher = more binding, comparable within an allelic series)"
same,binding signal,ALX3 [5],"7.74 upbm affinity estimate (log intensity, higher = more binding, comparable within an allelic series)"
ATAAATGG,binding signal,ALX3 [1],"8.33 upbm affinity estimate (log intensity, higher = more binding, comparable within an allelic series)"
same,binding signal,ALX3 [2],"9.85 upbm affinity estimate (log intensity, higher = more binding, comparable within an allelic series)"
TTATTAAA,binding signal,ALX3 [1],"8.64 upbm affinity estimate (log intensity, higher = more binding, comparable within an allelic series)"
same,binding signal,HOXD13 [8],"10.8 upbm affinity estimate (log intensity, higher = more binding, comparable within an allelic series)"
same,binding signal,HOXD13 [9],"11.9 upbm affinity estimate (log intensity, higher = more binding, comparable within an allelic series)"
same,binding signal,HOXD13 [10],"11.7 upbm affinity estimate (log intensity, higher = more binding, comparable within an allelic series)"
same,binding signal,ALX3 [5],"8.68 upbm affinity estimate (log intensity, higher = more binding, comparable within an allelic series)"

# From publication PMC11006913
